Assay outcomes (PubChem)
Only some compounds are listed: those with a hit (about 0.37% of all), similar ones and a draw of the others.
CBFb RUNX1 block: blocks binding between human CBF-beta and RUNX1. AlphaScreen CBFb-His/RUNX1-biotin binding, biochemical. Q01196+Q13951. AID 1477. 230,000 tested, under 10 active. Potency, µM (titrated, usually from 59.8 µM), for inactives: at the highest dose activity, negative = inhibition, actives largely listed as inhibitors; also: % of control where 0% means no effect
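Interaction loss through any mechanism counts as activity. Pre-formed complex of His-CBF-beta and biotin-RUNX1 (30 nM apiece) is incubated with compound 15 min, then with 50 ng nickel and 50 ng streptavidin beads for 90 min before AlphaScreen detection.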
MBNL1 CUG block: inhibitors of human MBNL1 binding to CUG repeat RNA; Potency, µM (top dose mostly 57.5 µM), for inactives: at the top dose activity change, negative = inhibition, actives largely listed as inhibitors; TR-FRET MBNL1-His/biotin-(CUG)12 binding, 665/545 ratio; hit rate 0.036% among 280,000; AID 2675; Q9NR56; active = well fitted inhibition curve with a large enough effect in the signal ratio, with a control signal flat, not every such curve was filed as active; inconclusive = small, poorly fitted or top-dose-only effect, or effect the other way, or a change in a side signal; inactive = no such curve, though single readings can be large or run the other way; the % refers to the signal ratio; also: potency is read from the fitted curve at half-maximal effect; % is scaled to controls: 0 for no effect and ±100 for the full control effect
Target sequence (Q9NR56 whole entry, looked up): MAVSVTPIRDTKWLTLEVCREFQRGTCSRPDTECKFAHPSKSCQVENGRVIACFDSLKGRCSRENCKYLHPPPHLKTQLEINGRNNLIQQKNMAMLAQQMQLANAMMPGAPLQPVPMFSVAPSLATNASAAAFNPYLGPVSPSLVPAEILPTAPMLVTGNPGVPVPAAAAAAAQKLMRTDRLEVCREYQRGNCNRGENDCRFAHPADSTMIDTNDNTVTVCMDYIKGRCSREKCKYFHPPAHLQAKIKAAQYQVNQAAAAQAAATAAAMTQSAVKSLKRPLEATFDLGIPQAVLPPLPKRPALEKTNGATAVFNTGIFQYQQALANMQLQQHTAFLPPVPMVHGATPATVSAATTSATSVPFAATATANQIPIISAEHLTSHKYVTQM
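Compound titration spanned 92 nM–58 uM against the MBNL1-His/biotin-(CUG)12 complex. After 60 min at room temperature with 5 nM streptavidin-XL665 and 0.055 ng/ul terbium anti-His, ratiometric 665/545 nm emission (Ex 340 nm) normalized to controls.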
Epigenetic reg: epigenetic control regulation, reporter derepression; Potency, µM (doses to about 53.9 µM), for inactives: top-dose GFP activation, usual class: activators; murine LDR cells, GFP reporter derepression, 30 h; hit rate 0.2% among 280,000; also: potency is read from the fitted curve at half-maximal effect; % of control where 0% means no effect; nearly all actives have a fitted effect of over 60% in size
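Murine LDR cells bearing a silenced CMV-driven GFP reporter were exposed to compound for 30 h at 37 C. After PBS washes, GFP-positive cells (20-120 um objects) counted by laser-scanning microplate cytometry.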
Vif-APOBEC3F blk: inhibitors of Vif-A3F interaction. HeLa A3F-eYFP + Vif (tagged APOBEC3F with the HIV-1 protein that degrades it), YFP fluorescence increase. Potency, µM (titrated, usually from 46.1 µM), inactives show top-dose activity, negative = active. hit rate 0.2% among 390,000. AID 602313; also: potency is read from the fitted curve at half-maximal effect; % of control where 0% means no effect; nearly all actives have a fitted effect of over 65% in size
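Fluorescence increase (Ex 488/Em 500-530) after overnight compound treatment at 37 deg C flags inhibition of Vif-driven A3F-eYFP loss in stable HeLa A3F-eYFP/Vif cells seeded overnight beforehand.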
TSG101-PTAP inh: blocks PTAP/TSG101 interaction to inhibit HIV-1 budding; Fluorescence polarization, FITC-PTAP peptide / Tsg101 binding; Potency, µM (top dose mostly 115 µM), without a hit: top-dose activity change, negative = inhibition, actives largely listed as inhibitors; Q99816; 340,000 tested, under 10 active; active = well fitted inhibition curve with a large enough effect in the main read-out, with a control signal flat, not every such curve was filed as active; inconclusive = small, poorly fitted or top-dose-only effect, or effect the other way, or a change in a side signal; inactive = no such curve, though single readings can be large or run the other way; also: potency is read from the fitted curve at half-maximal effect; % of control where 0% means no effect
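Steps: Tsg101 binding domain dispensed (10 uM final), compounds pinned in DMSO, FITC-labeled PTAP-motif peptide added (50 nM final); after 20 min binding at room temperature, polarization measured.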
Vif-A3G inh: blocks the Vif interaction with human APOBEC3G. Q9HC16. HeLa A3G-eYFP + Vif (tagged APOBEC3G with the HIV-1 protein that degrades it), YFP fluorescence, overnight. Potency, µM (doses to about 46.1 µM), for inactives: at the highest dose activity, negative = active, usual class: inhibitors. hit rate 0.076% among 410,000. AID 602310; also: potency is read from the fitted curve at half-maximal effect; % is scaled to controls: 0 for no effect and ±100 for the full control effect; nearly all actives have a fitted effect of over 60% in size
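Read-out is eYFP fluorescence (Ex 488/Em 500-530) from Vif-expressing HeLa A3G-eYFP cells; more signal means A3G escaped Vif-mediated degradation. Cells plated overnight, compound pinned in, incubated overnight at 37 deg C.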
MBNL1-CUG FRET: confirmation of inhibitors of human MBNL1-poly(CUG) RNA binding; AID 493199; TR-FRET MBNL1-His / biotin-(CUG)12 binding, 60 min; Potency, µM (titrated, usually from 57.6 µM), inactives show at the top dose activity change, negative = inhibition, hits mostly inhibitors; shares compounds with MBNL1 CUG block; hit rate 50% among 140
MBNL1 AlphaScrn: MBNL1-CUG RNA binding inhibition, AlphaScreen validation; Potency, µM (series often up to 57.7 µM), for inactives: top-dose activity, negative = inhibition, actives largely listed as inhibitors; AID 493205; AlphaScreen MBNL1-His / biotin-(CUG)12 binding; shares compounds with MBNL1 CUG block; hit rate 30% among 140
Menin-MLL HTRF: hit in HTRF counterscreen for MBNL1-poly(CUG) binding inhibitors. shares compounds with MBNL1 CUG block. His-Menin/biotin-MLL peptide TR-FRET counterscreen. Potency, µM (top dose mostly 57.6 µM), for the others: at the top dose activity, negative = inhibition, hits mostly inhibitors. hit rate 20% among 120
Active calls of the source: *; ? = inconclusive; . = no result given. Unless noted, calls follow the shape of the dose curve; as a rule, active = well fitted curve in the direction sought with a large enough effect; inconclusive = small, poorly fitted or top-dose-only effect, or another doubt; inactive = no such curve, though single readings can be large; an effect the other way counts as inactive or inconclusive.

SMILES	CBFb RUNX1 block	MBNL1 CUG block	Epigenetic reg	Vif-APOBEC3F blk	TSG101-PTAP inh	Vif-A3G inh	MBNL1-CUG FRET	MBNL1 AlphaScrn	Menin-MLL HTRF
CCCCn1c(=O)[nH]c2nc3cc(N)ccc3nc2c1=O	7%	?	0%	-12%	?	11%	.	.	.
C=CCn1c(=O)/c(=C/c2ccc(O)cc2)s/c1=C(/C#N)c1nnc2n1CCCCC2	5%	16%	-1%	?	47%	-2%	.	.	.
COc1cc(OC)c(/C=C/c2ccccn2)c(OC)c1	.	.	.	.	.	2%	.	.	.
CCOC(=O)CCCCC(=O)c1[nH]c(=O)[nH]c1CSc1nc(C)cc(=O)[nH]1	-24%	1.8µM*	0%	-1%	-2%	0%	0.52µM*	0.073µM*	3.7µM*
Cc1ccc(NC(=O)CN2C(=O)N/C(=C/c3cc(C)n(-c4ccc(C(=O)O)cc4)c3C)C2=O)cc1	?	?	1%	-12%	-4%	2%	.	.	.
CC(=O)c1cccc(NC(=O)Nc2cccnc2)c1	-9%	25µM*	-1%	3%	-6%	0%	26µM*	2%	?
Fc1ccccc1CNc1nc(-c2cccnc2)nc2ccccc12	.	2%	.	-5%	-3%	2%	.	.	.
CN(CC(=O)Nc1sccc1C#N)C1CCCCC1	11%	28µM*	-1%	5%	-7%	-3%	-22%	-1%	0%
CC1=CC(O)=NS(=O)(=O)O1	.	.	.	.	.	1%	.	.	.
CC(=O)c1c(C)[nH]c2ccc(OCC(O)CNCCc3ccccc3)cc12 (stereo not given)	.	.	.	.	.	-1%	.	.	.
O=C(O)C1Nc2c(O)cccc2C2C=CCC12 (stereo not given)	.	.	2%	-8%	-5%	1%	10µM*	2.1µM*	5%
O=C(Nc1ccccc1-c1cn2c(CN3CCNCC3)csc2n1)c1cnc2ccccc2n1	.	.	.	.	.	-11%	.	.	.
N#Cc1c(N2CCCC2)nc(N)c2c(N)nc(N3CCCC3)cc12	?	.	-8%	-2%	-5%	-24%	5.2µM*	0.65µM*	22%
OC(COc1ccccc1CNCc1cccnc1)CN1CCc2ccccc2C1 (stereo not given)	12%	13µM*	-1%	0%	-3%	-4%	16µM*	?	?
Nc1[nH]c(=S)[nH]c(=O)c1N	.	.	.	.	.	2%	.	.	.
CC(CNC(=O)c1ccc(Nc2nc3ccccc3n3nnnc23)cc1)c1ccccc1 (stereo not given)	.	.	?	-13%	.	1%	.	.	.
CCOC(=O)CCCCC(=O)c1[nH]c(=O)[nH]c1C[n+]1ccccc1	-8%	32µM*	-2%	.	.	.	16µM*	3.3µM*	?
Nc1ccc2c(c1)C(=O)C(=O)c1ccccc1-2	-3%	?	1%	0%	2%	-17%	?	6.5µM*	87%
CCCCN1CC[C@H]2C=CC[C@@H](C(=O)NCc3cccnc3)[C@H]2C1=O	.	.	.	.	.	-4%	.	.	.
COc1[nH]c(/N=C/c2ccco2)c(C#N)c1C#N	.	.	.	.	.	0%	.	.	.
CCOC1=C/C(=C/c2c(N)n3oc(C)cc3nc2=O)C=CC1=O	0%	?	-1%	.	.	.	.	.	.
